# Reference: PubChem BioAssay AID623970 (The Scripps Research Institute Molecular Screening Center, 2012)
# Several values for one entry are separate records, joined by “and”; a condition that tells them apart may be missing. Equal values may be shown once. Unmarked numbers belong to inactive results. Activity calls are given as the source filed them. Rule as the data show it: active = IC50 below about 90 µM; inactive = the rest.
# Experiment: DNA binding via SYBR dye displacement, late-stage follow-up, artefact control for HCV NS3 helicase inhibitor project, biochemical, fluorescence (AID 623970)
row,Compound,IC50
1,Cc1ccc2nc(-c3ccc4nc(-c5ccc(NC(=O)c6ccc(N(C)C)cc6)cc5)sc4c3)sc2c1S(=O)(=O)O,> 100 µM
2,Cc1ccc2nc(-c3ccc4nc(-c5ccc(NC(=O)c6ccc7ccccc7c6)cc5)sc4c3)sc2c1S(=O)(=O)O,36 µM (active) and 25 µM (active)
3,CC(=O)Nc1ccc(-c2nc3ccc(-c4nc5ccc(C)c(S(=O)(=O)O)c5s4)cc3s2)cc1,> 100 µM
4,Cc1ccc2nc(-c3ccc4nc(-c5ccc(NC(=O)c6ccc(Br)cc6)cc5)sc4c3)sc2c1S(=O)(=O)O,30 µM (active)
5,Cc1ccc2nc(-c3ccc4nc(-c5ccc(NC(=O)c6ccccc6)cc5)sc4c3)sc2c1S(=O)(=O)O,> 100 µM
6,Cc1ccc2nc(-c3ccc4nc(-c5ccc(NC(=O)c6ccc7nc(-c8ccc(NC(=O)OCC9c%10ccccc%10-c%10ccccc%109)cc8)sc7c6)cc5)sc4c3)sc2c1S(=O)(=O)O,22 µM (active)
7,Cc1ccc2nc(-c3ccc4nc(-c5ccc(NC(=O)c6cc(C(F)(F)F)cc(C(F)(F)F)c6)cc5)sc4c3)sc2c1S(=O)(=O)O,86 µM (active)
8,Cc1ccc2nc(-c3ccc4nc(-c5ccc(NC(=S)Nc6ccccc6)cc5)sc4c3)sc2c1S(=O)(=O)O,30 µM (active)
9,Cc1ccc2nc(-c3ccc4nc(-c5ccc(NC(=O)Nc6ccc(Cl)cc6)cc5)sc4c3)sc2c1S(=O)(=O)O,8 µM (active)
10,Cc1cc(C(O)(c2ccc(Nc3ccccc3)cc2)c2ccc(Nc3ccc(S(=O)(=O)O)cc3)cc2)ccc1N (centres undefined),17 µM (active)
11,COC(=O)c1ccc(C(=O)Nc2ccc(-c3nc4ccc(-c5nc6ccc(C)c(S(=O)(=O)O)c6s5)cc4s3)cc2)cc1,> 100 µM
12,Cc1ccc2nc(-c3ccc(N)cc3)sc2c1S(=O)(=O)O,> 100 µM
13,Cc1ccc(C(=O)Nc2ccc(-c3nc4ccc(-c5nc6ccc(C)c(S(=O)(=O)O)c6s5)cc4s3)cc2)cc1,> 100 µM
14,COc1ccc(NC(=O)Nc2ccc(-c3nc4ccc(-c5nc6ccc(C)c(S(=O)(=O)O)c6s5)cc4s3)cc2)cc1,73 µM (active)
15,Cc1ccc2nc(-c3ccc4nc(-c5ccc(NC(=O)c6cccnc6)cc5)sc4c3)sc2c1S(=O)(=O)O,> 100 µM
16,CCN(CC)c1ccc(-c2nc3ccc(C)c(S(=O)(=O)O)c3s2)cc1,> 100 µM
17,Cc1ccc2nc(-c3ccc4nc(-c5ccc(NC(=O)c6ccc7nc(-c8ccc(N)cc8)sc7c6)cc5)sc4c3)sc2c1S(=O)(=O)O,68 µM (active)
18,Cc1ccc2nc(-c3ccc(NC(=O)c4ccc(NC(=S)Nc5ccccc5)cc4)cc3)sc2c1S(=O)(=O)O,> 100 µM
19,Cc1cc2sc(-c3ccc(N)cc3)nc2cc1S(=O)(=O)O,> 100 µM
20,Cc1ccc2nc(-c3ccc(NC(=O)c4ccc(NC(=O)c5ccccc5)cc4)cc3)sc2c1S(=O)(=O)O,> 100 µM
21,CCOc1ccc2c(NNC(=O)c3cnccn3)c3c(nc2c1)CCCC3,> 100 µM
22,Cc1ccc2nc(-c3ccc4nc(-c5ccc(NC(=O)c6ccc(C(F)(F)F)cc6)cc5)sc4c3)sc2c1S(=O)(=O)O,29 µM (active)
23,Cc1ccc2nc(-c3ccc4nc(-c5ccc6nc(-c7ccc(N)cc7)sc6c5)sc4c3)sc2c1S(=O)(=O)O (tested in a mixture with another compound),43 µM (active)
24,Cc1ccc2nc(-c3ccc(NC(=O)c4ccc(NS(=O)(=O)c5ccccc5)cc4)cc3)sc2c1S(=O)(=O)O,> 100 µM
25,Cc1ccc2nc(-c3ccc4nc(-c5ccc(NC(=O)Nc6ccc(C(F)(F)F)cc6)cc5)sc4c3)sc2c1S(=O)(=O)O,18 µM (active)
26,Cc1ccc2nc(-c3ccc4nc(-c5ccc(NC(=O)c6ccc(Cl)cc6)cc5)sc4c3)sc2c1S(=O)(=O)O,31 µM (active)
27,Cc1ccc2nc(-c3ccc4nc(-c5ccc(NC(=O)c6cccc(Cl)c6)cc5)sc4c3)sc2c1S(=O)(=O)O,> 100 µM
28,Cc1ccc2nc(-c3ccc4nc(-c5ccc(NCc6ccccc6)cc5)sc4c3)sc2c1S(=O)(=O)O,27 µM (active)
29,COc1cccc2c(=O)c3cc(Cl)cc(C(=O)Nc4cc(Cl)ccn4)c3[nH]c12,> 100 µM
